Our source for the outcome and AC50 values is PubChem BioAssay (EPA / NIEHS).

“And” between values parts separate entries of the source, which are not always exact repeats. Equal entries are not always repeated. More than one record can exist for a structure, and the calls need not agree. The source made the active and inactive calls. How the source made its calls: active means hit-call score of the fitted dose curve at least 0.9, where 1 is the maximum; inactive means score below 0.9.

A short description of test [1]: ATG_GLI_CIS: Attagene CIS-FACTORIAL HepG2 Assay for human Zinc Finger Protein GLI1 (AID 2282945). To be noted: HepG2, Attagene cis-factorial reporter mRNA, GLI element; actives raise or lower the signal. Put shortly:
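Bidirectional curve fits relative to DMSO, using reporter mRNA levels from RT-PCR plus capillary electrophoresis. Cells were HepG2 transiently carrying cis-regulated reporter constructs, harvested 24 h after dosing.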

Test [2] can be described thus: ATG_GRE_CIS: Attagene CIS-FACTORIAL HepG2 Assay for human Glucocorticoid Response Elements (GRE) (AID 2282947). To be noted: HepG2 GRE cis-reporter, Attagene multiplex mRNA; actives raise or lower the signal. In short, it runs like this: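 Multiplexed cis-reporter mRNA induction, HepG2, 24 h post-dose. RT-PCR, FAM-labelled, HpaI-digested amplicons by CE. Bidirectional fit vs DMSO.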

Test [3] in a line: ATG_ISRE_CIS: Attagene CIS-FACTORIAL HepG2 Assay for human Interferon Regulatory Factor 1 (IRF1) binding to an Interferon-Stimulated Response Element (ISRE) (AID 2282948). To be noted: HepG2 ISRE cis-reporter (Attagene), mRNA transcription readout; actives raise or lower the signal. Put shortly:
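Endogenous transcription factor activity read as reporter transcript abundance via RT-PCR and capillary electrophoresis. HepG2 cells transiently transfected, 24 h chemical exposure. Gain or loss fitted against DMSO baseline.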

Test [4] can be described thus: ATG_M_32_CIS: Attagene CIS-FACTORIAL HepG2 Assay for M32 Transcription Factor (Internal Marker) (AID 2282949).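 Further: background control marker of the multiplexed CIS panel rather than a real target.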 The note with it: HepG2 Attagene cis-factorial M32 reporter, mRNA; actives raise or lower the signal. Put shortly:
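Using DMSO as baseline, bidirectional curve fits were applied to reporter mRNA signals. These came from transiently transfected HepG2 cells exposed for 24 h, with RNA analysed by RT-PCR, FAM primer extension, HpaI digestion and CE.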

Test [5] in a line: ATG_M_06_CIS: Attagene CIS-FACTORIAL HepG2 Assay for M06 Transcription Factor (Internal Marker) (AID 2282950). The note with it: HepG2 Attagene CIS-FACTORIAL M06 internal marker reporter; actives raise or lower the signal. In short, it runs like this:
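One of many multiplexed endpoints: HepG2 reporter mRNA after 24 h dosing, detected by RT-PCR and capillary electrophoresis fluorescence; gain or loss of signal analysed against DMSO.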

Test [6] concerns the target Hepatocyte nuclear factor 6 (Homo sapiens) (UniProt Q9UBC0). The test is described as follows: ATG_HNF6_CIS: Attagene CIS-FACTORIAL HepG2 Assay for human Hepatocyte Nuclear Factor 6 (HNF6) (AID 2282952). To be noted: HepG2 Attagene cis-factorial HNF6 reporter transcription; actives raise or lower the signal. Put shortly: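 Using cis-element reporters in HepG2 liver cells, the assay tracks endogenous factor-driven transcription 24 h post-dosing. Signal comes from 6-FAM-labelled, HpaI-digested RT-PCR fragments, with gain or loss scored against DMSO.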

The target of test [7] is Heat shock factor protein 1 (Homo sapiens) (UniProt Q00613). The experiment in a line: ATG_HSE_CIS: Attagene CIS-FACTORIAL HepG2 Assay for human Heat Shock Transcription Factor 1 (HSE) (AID 2282953). To be noted: HepG2 HSE cis-reporter, Attagene RNA transcription; actives raise or lower the signal. In short, it runs like this:
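Using HepG2 with transfected cis-driven reporter constructs, compound effects on endogenous factor activity are scored as reporter mRNA change at 24 h. Detection: RT-PCR, HpaI digestion, capillary electrophoresis; bidirectional fitting to DMSO.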

Test [8] in a line: ATG_MRE_CIS: Attagene CIS-FACTORIAL HepG2 Assay for human Metal Responsive Element (MRE) (AID 2282954). The note with it: HepG2 MRE cis-reporter transcription, Attagene multiplex; actives raise or lower the signal. In short, it runs like this:
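Multiplexed cis-reporter assay in human HepG2 liver cells, 24 h incubation with test chemical. Reporter transcripts measured by RT-PCR and capillary electrophoresis; values from bidirectional curve fitting versus DMSO.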

The nature of test [9]: ATG_PBREM_CIS: Attagene CIS-FACTORIAL HepG2 Assay for human Phenobarbital-responsive Enhancer Module (PBREM) (AID 2282955). To be noted: HepG2 PBREM cis-reporter, Attagene multiplexed transcription; actives raise or lower the signal. Put shortly:
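Measures endogenous factor action on a phenobarbital-responsive enhancer module. HepG2 transiently carrying cis reporters, 24 h treatment, mRNA read-out by RT-PCR plus capillary electrophoresis.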

In test [10] the target is Paired box protein Pax-6 (Homo sapiens) (UniProt P26367). The experiment in a line: ATG_Pax6_CIS: Attagene CIS-FACTORIAL HepG2 Assay for human Paired Box 6 (PAX6) (AID 2282956). The note with it: HepG2 CIS-FACTORIAL PAX6 reporter transcription, RNA readout; actives raise or lower the signal. In short, it runs like this:
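Read-out is reporter transcript level, measured by RT-PCR with fluorescent primer extension and capillary electrophoresis after 24 h dosing of transfected HepG2 cells. Activity in either direction fitted relative to DMSO control.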

The nature of test [11]: ATG_PXRE_CIS: Attagene CIS-FACTORIAL HepG2 Assay for human Pregnane X Receptor Element (PXRE) (AID 2282957). The note with it: HepG2 Attagene CIS-FACTORIAL PXRE reporter, mRNA; actives raise or lower the signal. In short, it runs like this: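 Using HepG2 transfected with multiple reporter transcription units, endogenous factor-driven transcription was scored as reporter mRNA after 24 h exposure.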

Test [12] in a line: ATG_PPRE_CIS: Attagene CIS-FACTORIAL HepG2 Assay for human Peroxisome Proliferator-activated Response Element (PPRE) (AID 2282958). The note with it: HepG2 PPRE cis-element reporter, Attagene transcription factor profiling; actives raise or lower the signal. In short, it runs like this: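 PPRE activity in HepG2: transient cis-reporter transfection, 24 h compound incubation, reporter mRNA by RT-PCR and CE fluorescence; gain/loss fitted against DMSO.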

A short description of test [13]: ATG_RORE_CIS: Attagene CIS-FACTORIAL HepG2 Assay for human RAR-related Orphan Receptor Element (RORE) (AID 2282959). To be noted: HepG2 Attagene cis-factorial RORE reporter, mRNA; actives raise or lower the signal. In short, it runs like this: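 A 24-hour exposure of transfected HepG2 hepatoma cells precedes RNA isolation and reporter RT-PCR. Labeled products are digested with HpaI and resolved by capillary electrophoresis, with gain or loss of signal scored relative to DMSO.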

The nature of test [14]: ATG_Sox_CIS: Attagene CIS-FACTORIAL HepG2 Assay for human SRY-box transcription factor (SOX) (AID 2282960). The note with it: HepG2 Attagene cis-factorial SOX reporter, mRNA; actives raise or lower the signal. Put shortly: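 HepG2, cis reporter units, 24 h exposure. Reporter mRNA: RT-PCR → FAM labelling → HpaI → CE fluorescence. Bidirectional fit vs DMSO.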
For test [15], the target named is Transcription factor Sp1 (Homo sapiens) (UniProt P08047). The test is described as follows: ATG_Sp1_CIS: Attagene CIS-FACTORIAL HepG2 Assay for human Specificity Protein 1 (Sp1) (AID 2282961). To be noted: HepG2 Sp1 cis-reporter transcription, actives raise or lower the signal. Put shortly: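 Liver-derived HepG2 cells, cis-element reporter library, 24 h treatment; RNA isolated, cDNA amplified with reporter-specific primers, FAM-labeled fragments sized on capillary analyzer. DMSO baseline, bidirectional curve fit.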

Test [16] is described as follows: ATG_SREBP_CIS: Attagene CIS-FACTORIAL HepG2 Assay for human Sterol Regulatory Element Binding (SREBP) (AID 2282962). To be noted: HepG2 Attagene cis-factorial SREBP reporter, mRNA; actives raise or lower the signal. Put shortly:
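Endogenous SREBP activity read as cis-element-driven reporter transcript in transiently transfected HepG2, 24 h post-dosing; quantified via RT-PCR plus capillary electrophoresis of fluorescent fragments. Gain or loss of signal fitted relative to DMSO baseline.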

Test [17] deals with Signal transducer and activator of transcription 3 (Homo sapiens) (UniProt P40763). The test is described as follows: ATG_STAT3_CIS: Attagene CIS-FACTORIAL HepG2 Assay for human Signal Transducer and Activator of Transcription 3 (STAT3) (AID 2282963). The note with it: HepG2, Attagene cis-factorial STAT3 reporter transcription; actives raise or lower the signal. Put shortly:
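Cis-factorial format: endogenous transcription factors in HepG2 drive transfected reporter units. After 24 h treatment, reporter RNA was reverse-transcribed, amplified, FAM-labelled and HpaI-digested before CE analysis; activity scored in both directions against DMSO.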

The nature of test [18]: ATG_TA_CIS: Attagene CIS-FACTORIAL HepG2 Assay for human TA Basal Promoter (AID 2282964). To be noted: HepG2 Attagene CIS-factorial TA basal promoter reporter; actives raise or lower the signal. Put shortly: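 Transient MRTU transfection of HepG2 preceded 24 h compound exposure. Reporter mRNA levels were then read by RT-PCR with capillary electrophoresis, and this background-control endpoint was fitted bidirectionally to DMSO.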

The target in test [19] is Hypoxia-inducible factor 1-alpha (Homo sapiens) (UniProt Q16665). The experiment in a line: ATG_HIF1a_CIS: Attagene CIS-FACTORIAL HepG2 Assay for human Hypoxia Inducible Factor 1 (HIF1A) (AID 2282951). The note with it: HepG2 Attagene cis-factorial HIF1a reporter transcription; actives raise or lower the signal. In short, it runs like this:
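After 24 h chemical exposure of reporter-transfected HepG2 cells, reporter cDNA was PCR-amplified, labelled by 6-FAM primer extension (2 min 95 C, 20 s 68 C, 10 min 72 C), HpaI-cut (2 h, 37 C) and analysed by CE.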

Test [20] deals with Bile acid receptor (Homo sapiens) (UniProt Q96RI1). The experiment in a line: ATG_IR1_CIS: Attagene CIS-FACTORIAL HepG2 Assay for human Nuclear Receptor Subfamily 1 Group H Member 4 (NR1H4), IR1 submotif (AID 2282946). To be noted: IR1 reporter transcription, actives raise or lower the signal. Put shortly: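 HepG2 cells transiently transfected with multiplexed cis-element reporter units read endogenous transcription factor activity. After 24 h compound exposure, reporter mRNA was quantified by RT-PCR, fluorescent labelling, HpaI digestion and capillary electrophoresis; bidirectional fitting versus DMSO baseline.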
Bile acid receptor (Homo sapiens), sequence (Q96RI1 whole entry, looked up): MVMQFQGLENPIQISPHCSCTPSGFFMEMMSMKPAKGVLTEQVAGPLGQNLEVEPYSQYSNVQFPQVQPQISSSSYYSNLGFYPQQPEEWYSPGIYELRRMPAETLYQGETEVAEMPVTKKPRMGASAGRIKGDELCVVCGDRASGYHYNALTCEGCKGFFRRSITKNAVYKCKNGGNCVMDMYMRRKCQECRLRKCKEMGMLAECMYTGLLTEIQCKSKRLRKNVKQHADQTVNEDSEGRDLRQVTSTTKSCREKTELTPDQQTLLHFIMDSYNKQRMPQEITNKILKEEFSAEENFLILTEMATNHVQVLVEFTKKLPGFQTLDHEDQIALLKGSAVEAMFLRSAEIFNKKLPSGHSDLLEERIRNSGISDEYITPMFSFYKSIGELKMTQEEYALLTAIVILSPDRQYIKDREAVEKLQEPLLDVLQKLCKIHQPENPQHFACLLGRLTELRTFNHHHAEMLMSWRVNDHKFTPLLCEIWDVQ

Hepatocyte nuclear factor 6 (Homo sapiens), sequence (Q9UBC0 whole entry, looked up, the tested form may be a part): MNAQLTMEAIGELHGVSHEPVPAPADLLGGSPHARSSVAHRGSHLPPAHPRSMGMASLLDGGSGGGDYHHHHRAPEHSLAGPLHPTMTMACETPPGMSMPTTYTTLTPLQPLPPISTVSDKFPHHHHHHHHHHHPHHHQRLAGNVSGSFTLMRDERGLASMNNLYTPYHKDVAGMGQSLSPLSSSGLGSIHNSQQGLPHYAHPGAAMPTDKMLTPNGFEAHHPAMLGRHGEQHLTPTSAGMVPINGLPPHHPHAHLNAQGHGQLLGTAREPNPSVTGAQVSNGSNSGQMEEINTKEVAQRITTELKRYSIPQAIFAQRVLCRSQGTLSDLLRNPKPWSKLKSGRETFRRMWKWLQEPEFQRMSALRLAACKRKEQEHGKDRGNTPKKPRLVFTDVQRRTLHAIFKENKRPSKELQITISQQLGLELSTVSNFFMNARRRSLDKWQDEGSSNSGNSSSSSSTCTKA
Signal transducer and activator of transcription 3 (Homo sapiens), sequence (P40763 whole entry, looked up): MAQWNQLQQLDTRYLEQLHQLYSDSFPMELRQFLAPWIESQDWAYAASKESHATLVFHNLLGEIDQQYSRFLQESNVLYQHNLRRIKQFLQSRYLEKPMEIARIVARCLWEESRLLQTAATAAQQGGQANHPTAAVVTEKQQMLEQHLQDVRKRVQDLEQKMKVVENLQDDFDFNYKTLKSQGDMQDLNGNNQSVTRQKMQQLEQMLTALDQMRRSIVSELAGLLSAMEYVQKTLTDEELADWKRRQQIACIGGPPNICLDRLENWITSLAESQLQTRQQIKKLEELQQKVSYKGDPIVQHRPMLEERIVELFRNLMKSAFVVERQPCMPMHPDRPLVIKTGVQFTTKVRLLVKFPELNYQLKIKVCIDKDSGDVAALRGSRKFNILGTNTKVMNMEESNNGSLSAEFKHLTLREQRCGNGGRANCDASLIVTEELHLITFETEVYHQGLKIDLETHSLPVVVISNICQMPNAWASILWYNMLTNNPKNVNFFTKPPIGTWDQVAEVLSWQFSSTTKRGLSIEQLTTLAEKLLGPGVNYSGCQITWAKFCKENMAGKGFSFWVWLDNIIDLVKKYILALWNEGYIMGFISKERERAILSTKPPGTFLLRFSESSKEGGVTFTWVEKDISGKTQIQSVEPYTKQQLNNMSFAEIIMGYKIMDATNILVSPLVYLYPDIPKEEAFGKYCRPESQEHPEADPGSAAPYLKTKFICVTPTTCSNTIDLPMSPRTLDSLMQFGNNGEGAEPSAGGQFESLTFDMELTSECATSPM
Hypoxia-inducible factor 1-alpha (Homo sapiens), sequence (Q16665 whole entry, looked up): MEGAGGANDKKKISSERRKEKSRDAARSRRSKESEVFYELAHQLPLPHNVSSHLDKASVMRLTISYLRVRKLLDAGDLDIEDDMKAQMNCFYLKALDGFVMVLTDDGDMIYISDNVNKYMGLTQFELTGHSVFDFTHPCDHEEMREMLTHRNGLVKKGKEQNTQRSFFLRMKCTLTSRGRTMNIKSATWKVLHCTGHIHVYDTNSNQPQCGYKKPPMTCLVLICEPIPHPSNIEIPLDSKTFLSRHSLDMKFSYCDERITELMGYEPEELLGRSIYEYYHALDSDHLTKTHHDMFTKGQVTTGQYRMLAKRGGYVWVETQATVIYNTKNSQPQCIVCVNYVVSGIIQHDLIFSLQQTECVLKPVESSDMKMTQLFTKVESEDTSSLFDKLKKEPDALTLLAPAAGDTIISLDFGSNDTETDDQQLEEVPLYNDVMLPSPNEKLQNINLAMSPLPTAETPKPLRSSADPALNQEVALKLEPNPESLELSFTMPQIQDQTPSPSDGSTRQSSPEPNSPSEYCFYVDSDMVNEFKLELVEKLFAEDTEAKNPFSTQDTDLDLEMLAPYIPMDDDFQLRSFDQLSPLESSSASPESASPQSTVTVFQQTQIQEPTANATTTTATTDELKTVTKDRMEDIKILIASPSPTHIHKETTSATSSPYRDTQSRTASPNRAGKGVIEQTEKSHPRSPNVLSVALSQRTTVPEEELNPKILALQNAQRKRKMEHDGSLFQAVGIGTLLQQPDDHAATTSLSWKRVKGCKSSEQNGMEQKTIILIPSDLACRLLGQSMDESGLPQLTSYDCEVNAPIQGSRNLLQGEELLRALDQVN
Paired box protein Pax-6 (Homo sapiens), sequence (P26367 whole entry, looked up): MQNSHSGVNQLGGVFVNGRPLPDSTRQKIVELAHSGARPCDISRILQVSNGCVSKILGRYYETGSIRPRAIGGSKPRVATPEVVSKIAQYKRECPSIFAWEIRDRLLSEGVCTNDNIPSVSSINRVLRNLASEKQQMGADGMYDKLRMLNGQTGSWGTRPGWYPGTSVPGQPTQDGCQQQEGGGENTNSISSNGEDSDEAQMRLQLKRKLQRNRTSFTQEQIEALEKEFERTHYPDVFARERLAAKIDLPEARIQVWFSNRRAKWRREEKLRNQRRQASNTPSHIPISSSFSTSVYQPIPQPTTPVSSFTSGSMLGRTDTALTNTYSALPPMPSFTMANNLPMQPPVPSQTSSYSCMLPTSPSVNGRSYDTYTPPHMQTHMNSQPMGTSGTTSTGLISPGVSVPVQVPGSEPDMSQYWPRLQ
Transcription factor Sp1 (Homo sapiens), sequence (P08047 whole entry, looked up, the tested form may be a part): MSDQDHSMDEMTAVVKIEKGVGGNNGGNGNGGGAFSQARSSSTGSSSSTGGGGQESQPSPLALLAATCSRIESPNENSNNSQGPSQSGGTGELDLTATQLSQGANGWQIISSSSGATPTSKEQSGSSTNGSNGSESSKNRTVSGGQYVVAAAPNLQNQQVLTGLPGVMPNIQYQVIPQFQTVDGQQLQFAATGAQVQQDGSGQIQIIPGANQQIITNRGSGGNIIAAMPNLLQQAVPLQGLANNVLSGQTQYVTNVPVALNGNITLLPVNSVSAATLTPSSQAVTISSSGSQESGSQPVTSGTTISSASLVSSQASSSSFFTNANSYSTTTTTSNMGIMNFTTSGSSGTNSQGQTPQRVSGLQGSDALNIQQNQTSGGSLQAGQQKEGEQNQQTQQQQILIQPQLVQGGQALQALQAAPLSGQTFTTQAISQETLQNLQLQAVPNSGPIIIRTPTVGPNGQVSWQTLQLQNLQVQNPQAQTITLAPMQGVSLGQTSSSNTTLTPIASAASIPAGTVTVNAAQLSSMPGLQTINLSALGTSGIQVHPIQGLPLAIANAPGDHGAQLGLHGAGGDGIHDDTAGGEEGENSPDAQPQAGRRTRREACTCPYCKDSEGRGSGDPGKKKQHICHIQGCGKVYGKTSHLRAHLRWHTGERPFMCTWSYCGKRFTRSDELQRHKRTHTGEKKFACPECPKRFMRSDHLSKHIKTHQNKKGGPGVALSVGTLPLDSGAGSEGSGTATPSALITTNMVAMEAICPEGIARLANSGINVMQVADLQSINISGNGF
Heat shock factor protein 1 (Homo sapiens), sequence (Q00613 whole entry, looked up): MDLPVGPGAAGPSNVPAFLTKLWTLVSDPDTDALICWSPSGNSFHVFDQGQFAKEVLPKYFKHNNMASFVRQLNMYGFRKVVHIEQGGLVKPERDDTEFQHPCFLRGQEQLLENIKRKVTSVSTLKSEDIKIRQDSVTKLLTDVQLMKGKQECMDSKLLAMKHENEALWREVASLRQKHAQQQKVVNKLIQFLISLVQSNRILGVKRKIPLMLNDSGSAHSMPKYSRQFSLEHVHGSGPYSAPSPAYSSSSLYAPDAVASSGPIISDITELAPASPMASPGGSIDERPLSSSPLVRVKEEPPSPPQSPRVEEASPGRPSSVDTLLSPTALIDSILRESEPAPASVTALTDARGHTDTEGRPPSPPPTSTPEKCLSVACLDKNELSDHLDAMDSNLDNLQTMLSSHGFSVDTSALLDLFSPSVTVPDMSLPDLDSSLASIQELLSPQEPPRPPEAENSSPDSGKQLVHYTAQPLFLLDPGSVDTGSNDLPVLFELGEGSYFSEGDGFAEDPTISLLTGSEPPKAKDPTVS

Broadly, the AC50 is the concentration giving half of the maximal activity seen. Regarding `CC1=C(/C=C/C(C)=C/C=C/C(C)=C/C(=O)O)C(C)(C)CCC1`, the molecule was classed as inactive in test [1], in [2], in [4], in test [5], in test [6] and in [9]. Moreover, the molecule was called inactive in test [10], in test [13], in test [15], in test [16], in [17] and in [18]. Moreover, the AC50 in [3] was 54.4 µM (active) and 106 µM (active); in test [7], 50.5 µM (active) and 93 µM (active); in [8], 39.7 µM (active) and 55 µM (active); in test [9] it was 6.62 µM (active); in [10], 42.8 µM (active); in [11], 1.48 µM (active) and 1.26 µM (active). The half-maximal activity concentration (AC50) in [12] was 43.6 nM (active) and 9.62 µM (active); in [13], 8.89 µM (active); in test [14] it was 51.1 µM (active) and 24.6 µM (active); in test [15] it was 11.9 µM (active); in [18] it was 21.4 µM (active).

Regarding `O=C(O)c1ccccc1C(c1ccc(O)cc1)c1ccc(O)cc1`, the molecule was classed as inactive in test [1], in test [2], in test [3], in test [4], in [19] and in [6]. Moreover, the result in test [7], in test [8], in test [9], in test [10], in test [12] and in test [13] was inactive. In addition, the call in test [14], in test [15], in test [16], in test [17] and in test [18] was inactive. The AC50 in test [11] was 44.9 µM (active) [middle of 4 runs].

Take `COC(=O)CCCCC(=O)OC`: the call in test [1], in test [20], in test [2], in test [3], in test [4] and in test [19] was inactive. Besides, the result in [6], in [7], in [8], in test [10], in [11] and in test [12] was inactive. Moreover, the result in test [13], in test [14], in test [15], in [16], in test [17] and in test [18] was inactive.

Turning to `CCCCCCCCOC(=O)CCCCCCCCC(=O)OCCCCCCCC`, the molecule was classed as inactive in test [1], in test [20], in test [2], in test [3], in test [4] and in test [19]. Also, the call in test [6], in test [7], in test [8], in test [9], in [10] and in test [11] was inactive. In addition, the molecule was called inactive in test [12], in [13], in [14], in test [15], in [16] and in test [17]. For the same molecule, the call in test [18] was inactive.

On to `COCC(C)O` (stereo unspecified), for which the outcome in test [1], in test [2], in test [3], in test [4], in test [19] and in [6] was inactive. Moreover, the molecule was called inactive in test [8], in test [10], in [11], in test [14], in test [15] and in test [16]. Further, the result in [17] and in test [18] was inactive.

As for `CC(C)(C)CC(C)(C)c1ccc(O)c(-n2nc3ccccc3n2)c1`, the molecule was classed as inactive in test [1], in test [20], in test [2], in test [3], in test [4] and in test [19]. For the same molecule, the outcome in [6], in test [7], in test [8], in test [9], in test [10] and in [12] was inactive. Moreover, the molecule was called inactive in test [13], in test [14], in test [15], in [16], in [17] and in test [18]. In test [11], the AC50 was 1.15 µM (active).
